Activation (protection from necroptosis) data for one compound are collected here from PubChem BioAssay AID463117 (University of Pittsburgh Molecular Library Screening Center, 2010).

Structures are written as SMILES. This is one part of the list. Calls of active or inactive are those of the source.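 The calls were made as follows: active = mean protection from necroptosis of at least 50% over duplicate tests; inactive = mean protection below 50%.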

The nature of the assay: rescue of L929 cells from caspase-blocker death – duplicate runs, confirmation (AID 463117).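 Also: 0% = cells with zVAD alone and 100% = vehicle cells without zVAD.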 As to conditions: L929 zVAD-induced necroptosis rescue, ATP luminescence, 24 h; at 10 µM; stronger effect = higher value.

Regarding `COC(=O)N1C(c2ccccc2)C1c1ccccc1` (stereo unspecified), the activation (protection from necroptosis) was 91.7% (active).
